In PubChem BioAssay AID2061319 (National Center for Advancing Translational Sciences (NCATS), 2025):
Inconclusive results are not listed. Unmarked numbers belong to inactive results. Activity calls are given as the source filed them. Calls come from the whole dose curve; as a rule, active = well fitted inhibition curve with a large enough effect; inconclusive = small, poorly fitted or top-dose-only effect; inactive = flat fitted curve, though single readings scatter. Square brackets hold non-standard residues; d marks the D form. Peptide text beside a SMILES is read from it. Dolaproine = CO[C@@H]([C@@H]1CCCN1)[C@@H](C)C(=O)O; Dil = CC[C@H](C)[C@H](NC)[C@@H](CC(=O)O)OC; NMeV = CN[C@H](C(=O)O)C(C)C

Assay: Identification of antibody-drug conjugate (ADC) payloads which are substrates of ATP-binding cassette drug efflux transporters: ABCG2-H460-MX20 cell line with Ko143
Settings: H460-MX20 (ABCG2) + Ko143, CellTiter-Glo viability, 48 h; series mostly up to 28.7 µM; activity change, negative = cytotoxicity: at the top concentration
Source text: Antibody-drug conjugates (ADCs) feature an antibody recognizing a specific protein joined to a potent toxic payload. Numerous antibody-drug conjugates have received FDA approval; however, clinical resistance arises. Resistance mechanisms include decreased expression or mutation of the antibody target, impaired payload release, or increased expression of ATP-binding cassette (ABC) efflux transporters associated with multidrug resistance. We therefore sought to characterize the interaction of ABC multidrug transporters with ADC payloads. We performed a high-throughput screen with 27 common ADC payloads using cells lines expressing ABC transporters P-glycoprotein (P-gp, encoded by ABCB1) or ABCG2 (encoded by ABCG2). Confirmatory assays were also performed using cells transfected to express P-gp, ABCG2, or MRP1 (encoded by ABCC1). Several commonly used ADC payloads were substrates of P-gp, including calicheamicin gamma1, monomethyl auristatin E, DM1, and DM4. All the pyrrolobenzodiazepines tested - SJG136, SGD-1882, SG2057, and SG3199 - were substrates of P-gp, ABCG2, and MRP1. […] These findings highlight the risk of transporter-mediated resistance with certain ADC payloads and underscore the importance of selecting payloads that evade ABC transporter recognition in future ADC development.
HEK-293 cells were transfected with empty vector (pcDNA) or vector containing the human ABCB1 (MDR-19), ABCG2 (R-5), or ABCC1 gene (MRP1) and were maintained in EMEM with 2 mg/mL G418 added to maintain transporter expression. The HeLa derivative KB-3-1 and the P-gp overexpressing KB-8-5-11 subline were maintained in DMEM; KB-8-5-11 additionally received 100 ng/mL colchicine. H460 parental cells were obtained from the Division of Cancer Treatment and Diagnosis Tumor Repository, National Cancer Institute at Frederick, MD and were cultured in RPMI. The ABCG2 expressing subline H460 MX20 was generated by selecting H460 cells in 20 nM mitoxantrone. Media in all cases was supplemented with 10% FBS and 1% penicillin-streptomycin. We explored 27 common ADC payloads, in two orthogonal, paired cell line sets-a drug selected and transfected set for each transporter--to identify substrates of the ABC transporters P-gp and ABCG2. Compounds were sourced from Levena Biopharma (San Diego, CA), Selleck Chem (Houston, TX), ChemieTek (Indianapolis, IN), or Microsource Discovery Systems (Gaylordsville, CT). Screening was performed as previously described. Briefly, cells were plated at a density of 500 cells/well in 1536 well plates with compounds added using a 1536-head pin tool (Kalypsys, San Diego CA). Cells were incubated with cytotoxic drugs and processed with CellTiter Glo reagent (Promega, Madison, WI) to determine viability after 48 hours. P-gp substrates were identified by comparing compound activity between paired sets of low-expressing (sensitive) and over-expressing (resistant) cell lines.

| Structure (SMILES) | Potency | activity change, negative = cytotoxicity [%] |
| --- | --- | --- |
| CCN(C(C)=O)[C@H]1CO[C@@H](O[C@H]2[C@H](O[C@H]3C#C/C=C\C#C[C@]4(O)CC(=O)C(NC(=O)OC)=C3/C4=C\CSSSC)O[C@H](C)[C@@H](NO[C@H]3C[C@H](O)[C@H](SC(=O)c4c(C)c(I)c(O[C@@H]5O[C@@H](C)[C@H](O)[C@@H](OC)[C@H]5O)c(OC)c4OC)[C@@H](C)O3)[C@@H]2O)C[C@@H]1OC | 13.4 nM (active) | – |
| COc1cccc2c1C(=O)c1c(O)c3c(c(O)c1C2=O)C[C@@](O)(C(=O)CO)C[C@@H]3O[C@H]1C[C@H](N)[C@H](O)[C@H](C)O1 | 598 nM (active) | – |
| CC[C@H](C)[C@@H]([C@@H](CC(=O)N1CCC[C@H]1[C@H](OC)[C@@H](C)C(=O)N[C@@H](Cc1ccccc1)C(=O)O)OC)N(C)C(=O)[C@@H](NC(=O)[C@@H](NC)C(C)C)C(C)C (H-[NMeV]V[Dil][Dolaproine]F-OH) | 15000 nM (active) | – |
| COC(=O)c1cc2c3c(cc(O)c2[nH]1)N(C(=O)c1cc2cc(OC)c(OC)c(OC)c2[nH]1)CC3CCl (stereo not given) | 0.8 nM (active) | – |
| CC[C@H](C)[C@@H]([C@H](N)CC(=O)N1CCC[C@H]1[C@H](OC)[C@@H](C)C(=O)N[C@@H](Cc1ccccc1)c1nccs1)N(C)C(=O)[C@@H](NC(=O)[C@@H](NC)C(C)C)C(C)C | – | -17.3 |
| CCN[C@H]1CO[C@@H](O[C@H]2[C@H](O[C@H]3C#C/C=C\C#C[C@]4(O)CC(=O)C(NC(=O)OC)=C3/C4=C\CSSSC)O[C@H](C)[C@@H](NO[C@H]3C[C@H](O)[C@H](SC(=O)c4c(C)c(I)c(O[C@@H]5O[C@@H](C)[C@H](O)[C@@H](OC)[C@H]5O)c(OC)c4OC)[C@@H](C)O3)[C@@H]2O)C[C@@H]1OC | 3.8 nM (active) | – |
| CC(C)(C)OC(=O)Nc1ccc2[nH]c(C(=O)N3C[C@@H](CCl)c4c3cc(O)c3ccccc43)cc2c1 | 6.7 nM (active) | – |
| CN(C)CCOc1ccc2[nH]c(C(=O)N3C[C@@H](CCl)c4c3cc(O)c3ccccc43)cc2c1 | 0.5 nM (active) | – |
| COc1cccc2c1C(=O)c1c(O)c3c(c(O)c1C2=O)C[C@@](O)(C(=O)CO)C[C@@H]3O[C@H]1C[C@H]2[C@H](O[C@@H]3[C@@H](OC)OCCN32)[C@H](C)O1 | 0.2 nM (active) | – |
| CCc1c2c(nc3ccc(O)cc13)-c1cc3c(c(=O)n1C2)COC(=O)[C@]3(O)CC | 150 nM (active) | – |
